In the library only some 5.9% were active in any assay of this set; here they are far more common.
RORg inh = inhibitors of mouse ROR gamma transcriptional activity; P51450; Drosophila S2 Gal4-RORgamma UAS-luciferase reporter, 20 h; Potency, µM (highest dose often 53.6 µM), for the others: at the highest dose activity change, negative = inhibition, actives largely listed as inhibitors; 5.4% of 310,000 active; also: % is scaled to controls: 0 for no effect and ±100 for the full control effect; nearly all actives have a fitted effect of over 60% in size
Target sequence (P51450 whole entry, looked up, the tested form may be a part): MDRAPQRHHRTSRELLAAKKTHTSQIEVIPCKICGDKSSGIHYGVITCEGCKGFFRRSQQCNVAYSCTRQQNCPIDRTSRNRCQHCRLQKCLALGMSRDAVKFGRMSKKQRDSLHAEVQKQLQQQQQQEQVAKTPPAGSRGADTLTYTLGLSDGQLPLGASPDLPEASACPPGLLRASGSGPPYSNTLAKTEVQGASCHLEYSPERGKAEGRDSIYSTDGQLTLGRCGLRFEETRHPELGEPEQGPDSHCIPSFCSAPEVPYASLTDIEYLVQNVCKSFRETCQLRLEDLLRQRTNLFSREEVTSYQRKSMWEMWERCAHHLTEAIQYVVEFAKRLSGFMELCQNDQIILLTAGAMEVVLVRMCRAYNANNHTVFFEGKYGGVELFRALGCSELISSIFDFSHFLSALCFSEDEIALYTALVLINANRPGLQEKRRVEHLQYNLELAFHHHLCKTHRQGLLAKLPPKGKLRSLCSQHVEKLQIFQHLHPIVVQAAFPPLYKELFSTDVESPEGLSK
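Luciferase reporter read in Schneider cells carrying Gal4-RORγ (mouse) and UAS-Photinus luciferase; cells given compound 1 h before 700 uM copper sulfate induction, then incubated 20 h at ambient temperature.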
GLP1R inv ag = inverse agonists of human GLP-1 receptor; P43220; Potency, µM (top dose mostly 38.3 µM), for inactives: at the top dose activity change, negative = inhibition, most hits filed as inhibitors; HEK293 GLP-1R CRE-luciferase, luminescence, 24 h; GLP-1R form is constitutively active; 1.6% of 410,000 active; also: % is scaled to controls: 0 for no effect and ±100 for the full control effect; nearly all actives have a fitted effect of over 55% in size
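Seeding at 200 cells/uL, 12 h culture, 24 hr compound treatment, then luciferase reagent and a luminescence read; cells are HEK293 stably expressing a constitutively active GLP-1R plus cAMP-responsive luciferase.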
GLP1R ag = agonists of human GLP-1 receptor; P43220; HEK293 GLP-1R CRE-luciferase, luminescence, 4-6 h; cells express a hypersensitive GLP-1R form; Potency, µM (top dose mostly 45.6 µM), inactives show top-dose activation, hits mostly activators; 0.007% of 380,000 active; also: % of control where 0% means no effect
VP16 counter = counter-screen for ROR gamma inhibitors: Gal4-VP16 reporter. Potency, µM (highest dose often 53.6 µM), for the others: top-dose activity, negative = inhibition, usual class: inhibitors. 3.5% of 310,000 active. Drosophila S2 Gal4-VP16 UAS-luciferase, luminescence, 20 h;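 also: Gal4-VP16 expression switched on by copper sulfate through the metallothionein promoter; % is scaled to controls: 0 for no effect and ±100 for the full control effect; nearly all actives have a fitted effect of over 50% in size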
HEK293 tox = cytotoxicity in counter-screen for GLP-1R inverse agonists | HEK293 cAMP-luciferase reporter cells, luminescence, 24 h | Potency, µM (titrated, usually from 38.3 µM), inactives show at the top dose activity change, negative = inhibition, hits mostly inhibitors | 0.13% of 410,000 active | AID 624418;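 also: loss of luciferase light is scored as toxicity; % is scaled to controls: 0 for no effect and ±100 for the full control effect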
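Seeding density was 200 cells/uL; after overnight-length (12 h) culture, 23 nL compounds went on for 24 h at 37 °C. Readout used a luciferase detection reagent, luminescence taken after 12 min at room temperature.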
* hit, by the source's call; ? = inconclusive; / = no result shown; [ ] = remark or other dose. Calls follow the shape of the dose curve; as a rule, active = well fitted curve in the direction sought with a large enough effect; inconclusive = small, poorly fitted or top-dose-only effect, or another doubt; inactive = no such curve, though single readings can be large; an effect the other way counts as inactive or inconclusive. Potency is read from the fitted curve at half-maximal effect.

SMILES	RORg inh	GLP1R inv ag	GLP1R ag	VP16 counter	HEK293 tox
CN(C)CC/C=C1\c2ccccc2COc2ccccc21	-24.8%[10 µM]	10µM*	-1.1%	0.5%	-10.1%
CN(CCC#N)C(=S)NC(=O)c1ccc(S(=O)(=O)N2CCOCC2)cc1	5.01µM*	12.9%	1.4%	?	4.9%
CC[n+]1ccc(/C=C/c2c[nH]c3ccccc23)cc1	14.9%	?	-3.2%	12.6µM*	-27.0%
Cc1ccc(C(=O)NC(=S)N2CCN(c3ccccc3F)CC2)cc1	0.891µM*	?	-0.6%	2.82µM*	10.5%[1.53 µM]
CN1CCN(CCCNC(=O)c2ccc(/C=C3\Sc4ccccc4N(Cc4ccc(F)cc4)C3=O)cc2)CC1	?	10µM*	-4.6%	-2.1%[10 µM]	3.6%
CCOC(=O)c1c(C)[nH]c(C)c1S(=O)(=O)N(C)CC(=O)N1CCN(c2ccccc2OC)CC1	/	14.5%	/	/	1.0%
CCC(=O)N1CCc2cc(Br)cc(S(=O)(=O)CCC(=O)N3CCN(c4cccc(C(F)(F)F)c4)CC3)c21	/	12.4%	/	/	2.0%
CCOc1cc(NC(=O)c2ccccn2)c(OCC)cc1NC(=O)c1ccc(C)cc1	1.7%	10.9%	8.2%	0.2%	1.0%
NS(=O)(=O)c1ccc(N2C(=O)C3CC=CCC3C2=O)cc1 (stereo not given)	2.0%	-10.2%	-0.1%	4.3%	-4.5%
Cc1c(N)nc([C@@H](CC(N)=O)NC[C@H](N)C(N)=O)nc1C(=O)N[C@H](C(=O)N[C@@H](C)[C@@H](O)[C@@H](C)C(=O)N[C@H](C(=O)NCCc1nc(-c2nc(C(=O)NCCCN[C@H](C)c3ccccc3)cs2)cs1)[C@H](C)O)[C@@H](O[C@H]1O[C@@H](CO)[C@H](O)[C@@H](O)[C@H]1O[C@H]1O[C@@H](CO)[C@@H](O)[C@H](OC(N)=O)[C@H]1O)c1cnc[nH]1	/	/	-5.4%	/	/
C/C(=N\NC(=O)c1ccc2c(c1)OCO2)c1cccnc1	?	-23.6%	2.3%	-22.6%	-0.9%
O=C(CSc1nccc(=O)[nH]1)Nc1cc(C(F)(F)F)ccc1N1CCOCC1	13.7%	25.1%	12.5%	8.5%	0.6%
Cc1nn(Cc2ccc(C(=O)Nc3ccc(C(=O)OC(C)C)cc3)o2)c(C)c1Cl	1.58µM*	0.0%	6.7%	7.0%	-4.9%
O=[N+]([O-])c1ccc(S(=O)Cc2ccccc2)c([N+](=O)[O-])c1 (stereo not given)	/	?	-33.4%	/	?
c1ccc2c(c1)OCC(CNc1ncnc3sccc13)O2 (stereo not given)	?	-15.8%	-5.6%	0.501µM*	22.5%
COCCCn1c(=S)[nH]c2sc3c(c2c1=O)CCCC3	0.794µM*	30.2%	-1.6%	1µM*	-12.6%
COC(=O)C1=C(C)N(Cc2ccccc2)C(=NCCc2cccnc2)N[C@H]1c1ccc(Br)cc1	?	?	-0.7%	-24.0%	-50.8%
Cc1cc(C)cc(-n2ncc3c2CCCC3NC(=O)c2cc(C)n(C)n2)c1 (stereo not given)	5.5%	-3.2%	-2.9%	1.3%	-3.6%
COc1ccc(NC(=O)c2c(NC(=O)CNCc3ccco3)sc3c2CCC3)cc1	-72.6%	-5.6%	0.9%	?	-9.5%
Cc1ccc(-n2c(-c3ccc(Br)cc3)c[n+]3c2CCc2ccc4cccnc4c2-3)cc1	7.08µM*	?	-11.6%	1.41µM*	?
CN(C)CCNC(=O)CCCN1C(=O)c2cccnc2Oc2ccc(Cl)cc21	/	14.1%	/	/	4.1%
CNC(=S)N/N=C(\C)c1ccc2c(c1)OCCO2	2.82µM*	?	11.3%	8.91µM*	?
CC(/C=C\C=C\c1ccccc1)=N\NC(=O)c1cncc(Br)c1	4.47µM*	3.2%	5.2%	6.31µM*	-4.1%
S=C(NCc1ccccc1)Nc1cccc2ccccc12	3.16µM*	10µM*	-3.1%	5.62µM*	?
N#C/C(=C/c1cccnc1)c1ccccc1	-32.6%	24.1%	0.3%	5.0%	-5.3%
SMILES	RORg inh	GLP1R inv ag	GLP1R ag	VP16 counter	HEK293 tox
CCOC(=O)c1cc(S(=O)(=O)N2CCN(c3cc(C)ccc3C)CC2)[nH]n1	/	-12.1%	-3.6%	/	0.5%
COc1cccc(Cn2c(=O)c(-c3ccc(Cl)cc3)nc3cncnc32)c1	-9.3%	/	/	-0.3%	/
Cc1cc(C(=O)Nc2c(F)cc(F)cc2Br)c(C)o1	?	0.0%	10.0%	10µM*	7.4%
O=C(/C=C/c1cccc(F)c1)Nc1cc(S(=O)(=O)N2CCOCC2)ccc1Cl	/	?	8.3%	/	4.0%
CCc1ccc([C@@H]2CC=C(C(=O)O)[C@H](c3ccc(C(C)(C)C)cc3)N2S(=O)(=O)c2ccc(C)cc2)cc1	/	12.6µM*	-4.6%	/	-11.1%
CC(C)c1nnc(NC(=O)c2nc(S(=O)(=O)Cc3ccc(F)cc3)ncc2Cl)s1	11.2µM*	?	-7.6%	?	2.6%

Assay outcomes as filed in PubChem BioAssay.
